Rows were chosen to be rich in hits. Some 0.56% of all compounds tested hit in one or more screens of this group.
ERp5 inh – inhibitors of ERp5-driven insulin aggregation, primary screen, biochemical, turbidity, absorbance 650 nm, single point; Protein disulfide-isomerase A6 (Homo sapiens), Q15084; inhibition, % at 9.99 µM; 90 min; 350,000 compounds, 0.05% hits;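 active = mean replicate inhibition above about 25%, with every replicate also reaching it, limit read from the data, passing the limit was not always enough; inconclusive = only one of those two criteria met; inactive = neither criterion met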
PvdQ acylase – P. aeruginosa PvdQ acylase inhibitors, primary screen, biochemical, fluorescence, plate reader and imaging, single point; PvdQ acylase [Pseudomonas aeruginosa LESB58]; purified PvdQ acylase; inhibition, % at 10 µM; 340,000 compounds, 0.063% hits; in the data active = inhibition above about 30%, passing the limit was not always enough; inconclusive = no clear call, values can overlap the other calls;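 also: 0% = vehicle neutral wells and 100% = reference inhibitor wells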
Vif imaging – HIV Vif self-association inhibitors, primary screen, imaging, HEK293T, single point; inhibition, % at 7.49 µM; HEK293T cells, Vif self-association by quenched fluorescence, 24 h; 340,000 compounds, 0.35% hits; in the data active = inhibition above about 50%, passing the limit was not always enough; inconclusive = no clear call, values can overlap the other calls; inactive = below about 31%
N-glyco inh – increase of ERlucT glycosylation luciferase signal, primary screen, N-linked glycosylation inhibitor project, D54 ERlucT cells, luminescence, set 2 | D54 ERlucT glycosylation luciferase reporter, 24 h; percent of 100 nM tunicamycin response | reporter increase, % at 12.5 µM | 360,000 compounds, 0.23% hits;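 active = mean luciferase reporter signal, scaled so untreated is 0 and the glycosylation-blocking control 100, at or above a set limit in every replicate; inconclusive = mean reaches the limit but not every replicate does; inactive = mean below the limit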;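 also: luciferase carries N-glycosylation sites so blocking glycosylation raises the light; 0% = median of neutral control wells and 100% = median of 100 nM tunicamycin wells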
PDI turbidity – inhibitors of human PDI, primary screen, biochemical, turbidity, single point, plate reader; Protein disulfide-isomerase (Homo sapiens), P07237; PDI insulin aggregation turbidity, A650, 90 min; inhibition, % at 10 µM; 350,000 compounds, 0.052% hits;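 active = mean inhibition across replicates of 30% or more, whatever share of single replicates reach that level; inconclusive = mean inhibition below 30% while every single replicate reaches 30%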
Target sequence (P07237 whole entry, looked up): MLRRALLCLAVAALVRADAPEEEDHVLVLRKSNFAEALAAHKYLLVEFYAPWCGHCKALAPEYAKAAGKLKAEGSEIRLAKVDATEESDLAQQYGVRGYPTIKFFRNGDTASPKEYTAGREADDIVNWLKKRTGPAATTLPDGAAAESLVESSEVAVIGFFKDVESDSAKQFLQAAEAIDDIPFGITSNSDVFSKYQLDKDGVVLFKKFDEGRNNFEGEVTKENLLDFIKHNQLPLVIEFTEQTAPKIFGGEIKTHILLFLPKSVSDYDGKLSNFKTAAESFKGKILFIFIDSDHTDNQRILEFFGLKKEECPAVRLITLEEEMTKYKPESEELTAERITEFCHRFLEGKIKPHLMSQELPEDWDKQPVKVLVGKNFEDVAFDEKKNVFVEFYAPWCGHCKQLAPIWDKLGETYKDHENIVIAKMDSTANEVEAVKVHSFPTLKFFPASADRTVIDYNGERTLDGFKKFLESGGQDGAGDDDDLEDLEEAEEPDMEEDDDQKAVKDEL
Starred values were filed as active, the others as inactive; i = inactive; ? = inconclusive; nt = not tested or not shown.

SMILES	ERp5 inh	PvdQ acylase	Vif imaging	N-glyco inh	PDI turbidity
CN(C)CCNC(=O)c1ccccc1-c1cc2ccccc2c(=O)o1	-2	-16	10	1	1
O=C(COc1ccc([N+](=O)[O-])cc1)Nc1ccc(S(=O)(=O)N2CCOCC2)cc1	0	-14	55*	1	5
CCOC(=O)c1cccc(NC(=O)c2cnc3ccccc3n2)c1	nt	-22	-1	-1	9
Cc1c(-c2cccs2)[n+](=O)c2c(n1[O-])CCC2	nt	-4	-1	-1	-2
O=C(Nc1ccccc1N1CCOCC1)c1ccc2nc[nH]c2c1	-1	5	-3	27*	4
CN(C)S(=O)(=O)c1ccc(C(=O)NC(=O)CSc2ccccc2)cc1	nt	-11	-2	2	2
COc1ccccc1C(C#N)c1cccc(Cl)n1 (stereo not drawn)	0	116*	-8	1	-5
COc1ccccc1S(=O)(=O)N1C[C@@H](O)COC[C@@H]2O[C@@H](CC(=O)O)CC[C@H]21	1	nt	nt	nt	nt
O=C(C1CCCN(Cc2ccc([N+](=O)[O-])cc2)C1)N1CCCCC1 (stereo not drawn)	-6	-8	-7	1	3
CC(C)c1ccccc1NC(=O)COC(=O)Cc1c[nH]c2ccccc12	nt	6	2	-3	-1
O=c1[nH]c(=O)n(C2CC(O)C(CO)O2)cc1I (stereo not drawn)	-2	-8	16	81*	-1
COc1ccc(C2CC(c3ccncc3)=NN2c2ccc(S(N)(=O)=O)cc2)cc1 (stereo not drawn)	1	-16	93*	8	-13
CC(=O)Nc1ccc(SCC(=O)NC(=O)c2ccc(S(=O)(=O)N(C)C)cc2)cc1	18	-10	83*	4	-7
Cn1c(=O)oc2cc(S(=O)(=O)NCc3ccc(Cl)cc3)ccc21	-1	-21	2	2	3
COC(=O)c1cc(=O)n(-c2ccc(F)cc2)c(=Nc2ccc(F)cc2)s1	1	-12	-5	39*	nt
Cc1sc(NC(=O)CCl)c(C(=O)c2ccccc2)c1C	nt	6	-7	6	72*
C#CCSc1ncc(-c2ccccc2)cn1	-4	48*	-2	1	-14
COc1cc(C2C(C(C)=O)=C(O)C(=O)N2CCc2c[nH]c3ccccc23)ccc1O (stereo not drawn)	nt	9	-17	-1	41*
CCOC(=O)/C=C/C(=O)Nc1cc(S(=O)(=O)Nc2ccc(OC)cc2)ccc1N1CCOCC1	-1	0	100*	-4	-1
COc1ccc(C(=O)c2sc3nc(-c4ccccc4)ccc3c2N)cc1OC	nt	-9	i	1	-4
CC(=O)Nc1ccc(NC(=O)Nc2ccc3c(c2)N(C)C(=O)CS3)cc1	3	-8	-2	-3	3
COc1cc2ccccc2cc1C(=O)Nc1ccc(Cl)cn1	5	10	84*	0	-9
Cn1nc(C(F)(F)F)c(/C=N/OC(=O)c2ccc(Cl)cc2)c1Cl	nt	2	19	0	-1
COc1cccc(NC(=O)N(C)C[C@H]2Oc3cc(C#Cc4ccc(F)cc4)ccc3S(=O)(=O)N([C@@H](C)CO)C[C@@H]2C)c1	1	nt	nt	nt	nt
Cc1ccc(C(=O)NCC(=O)Nc2ccc3c(c2)CCC3)cc1	3	-5	4	0	-9
SMILES	ERp5 inh	PvdQ acylase	Vif imaging	N-glyco inh	PDI turbidity
NCCOc1ccccc1OCCN	1	6	0	1	1
COc1cccc(N2C(=O)CC(NNC(=O)c3cccs3)C2=O)c1 (stereo not drawn)	1	-3	4	4	-4
CC1CCCN(S(=O)(=O)c2ccc([N+](=O)[O-])cc2)C1 (stereo not drawn)	1	-8	7	0	-11
COc1cc(Nc2nc3c(N)cc(C(F)(F)F)cc3nc2-c2ccccc2)cc(OC)c1OC	19	-13	6	26*	2
CC(=NO)C1CCC2C3CCC4=CC(=NO)CCC4(C)C3C(O)CC12C (stereo not drawn)	-3	2	-3	-5	2
Cc1ccccc1NC(=S)NC1CCCC1	1	-3	59*	1	1
CCN1C(=O)c2cccc3c(S(=O)(=O)Nc4ccccc4)ccc1c23	nt	-2	?	51*	6
Cc1ccc(S(=O)(=O)N2CCN(C(=O)CCc3nc4ccccc4c(=O)[nH]3)CC2)c(C)c1	26*	-1	-2	-2	-4
CCOC(=O)c1ccc(N2Cc3ccccc3C2=NC(=O)c2ccncc2)cc1	2	?	-2	-1	11

Screening results deposited in PubChem BioAssay by Broad Institute.
